Experimental data taken from PubChem BioAssay (NCI).
The panel holds about 83,000 compounds, 20% with a hit somewhere; the sample as a whole holds those more often.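 Cell lines were cultured in 96-well plates, exposed to a single compound concentration, and assessed for percent growth 48 hours later.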 A number with no mark means an inactive call. Active and inactive are the calls of the source. Rule for the calls: active = growth percent below 10; inactive = the rest.

tested on: HL-60(TB) leukemia; experiment: NCI-60 one-dose screen, 48 h (100 = growth as untreated, 0 = no growth, -100 = all killed); conditions: 10 µM unless noted

Row | SMILES | growth
1 | CCOC(=O)c1ccc(NC(=S)P(=O)(c2ccccc2)c2ccccc2)cc1 | 80.4%
2 | CCN(CC)CCCC(C)Nc1ccc2ccc(Cl)cc2n1 (stereo not given) | 101%
3 | c1ccc(-c2nc3ccccc3[nH]2)c(OCCCCCOc2ccccc2-c2nc3ccccc3[nH]2)c1 | 22%
4 | C#C[C@]1(O)CC[C@H]2[C@@H]3CC=C4c5sc(N=C(N)N)nc5CC[C@]4(C)[C@H]3CC[C@@]21C | -44.8% (active)
5 | Fc1cc2[nH]ncc2c2c3c(c(-c4cn[nH]c4C(F)(F)F)nc12)C1CCC3C1 (stereo not given) | 1.63% (active)
6 | Clc1nc(Oc2ccccc2)nc(-c2cn(-c3ccccc3)c3ccccc23)n1 | 63.2%
7 | Cc1ccc(O)c(N2C(=NCc3ccco3)NS(=O)(=O)c3cnccc32)c1 | 114%
8 | Fc1ccc(Nc2ccc3c(OCCCN4CCOCC4)cccc3n2)cc1F | 85.3%
9 | COc1cccc(/C=N/N=C(N)N)c1 | 122%
10 | O=C(N/N=C/c1ccccc1O)c1ccccc1O | 4.12% (active)
11 | COc1cc(/C=C/C(=O)N2CCN(C(=O)/C=C/c3ccccc3)CC2)cc(OC)c1OC | 101%
12 | C[C@H]1[C@H](C)CC[C@]2(C(=O)NCCNCCN)CC[C@]3(C)C(=CC[C@@H]4[C@@]5(C)CCC(=O)C(C)(C)[C@@H]5CC[C@]43C)[C@H]12 | -58.5% (active)
13 | Nc1nc(N)c2cc(Sc3cccc(C(F)(F)F)c3)ccc2n1 | 24.6%
14 | COc1ccc(C(=O)N2C=Cc3ccccc3C2C#N)cc1 (stereo not given) | 66.5%
15 | CN1C(=O)C(=Cc2cn(Cc3ccccc3)c3ccc(Br)cc23)C(=O)N(C)C1=O | 73.3%
16 | CC[N+](CCCCCCCCCC[N+](CC)(c1ccccn1)c1ccccn1)(c1ccccn1)c1ccccn1 | -50.7% (active)
17 | CCn1c(Cc2ccccc2Nc2c(Cl)cccc2Cl)nnc1SCC(=O)Nc1cccc(OC)c1 | 53.6%
18 | CCc1ccc(C2=C/C(=C/c3ccc(Cl)cc3)C(=O)N2CCc2ccc(S(N)(=O)=O)cc2)cc1 | -18.9% (active)
19 | COc1ccc(-c2cc(=O)oc3ccc(Cl)cc23)cc1F | -21.9% (active)
20 | CCN1CCN(Cc2ccc(NC(=O)Nc3nc(-c4cc(OC)c(OC)c(OC)c4)cs3)cc2C(F)(F)F)CC1 | 8.19% (active)

Row | SMILES | growth
21 | CC(C)c1c(C(=O)c2ccccc2)c(-c2ccccc2)c(-c2ccc(F)cc2)n1CC[C@@H](O)C[C@@H](O)CC(=O)O | 74%
22 | CCNc1cc2c(cc1Br)-c1ccccc1C2=O | 110%
23 | CCCCCCCCCCCCCCCCCC(=O)NCCNC(=O)CCCCCCCCCCCCCCCCC | 67.8%
24 | Cc1nnc(-c2cc3c(ccc4ccccc43)oc2=O)c2cn(-c3ccc(Cl)cc3)nc12 | 84.4%
25 | O=C1C(Cl)=C(NCCN2CCOCC2)C(=O)c2ncccc21 | -45.5% (active)
26 | CCn1cc(CNc2ccc(C(=O)Nc3cc4cc(OC)c(OC)cc4c(C)n3)cc2)cn1 | 32.8%
27 | COc1ccc(C(=O)/C=C/c2cc(C(=O)c3cc(OC)c(OC)c(OC)c3)ccc2OC)cc1 | 75.3%
28 | Nc1c(C(=O)Nc2cccc3ncccc23)sc2nc3c(cc12)C(=O)CCC3 | 32.8%
29 | CSCc1ncc(-c2ccc(C(F)(F)F)cc2)c(NC2CCCCCC2)n1 | 20.7% [25 µM]
30 | Nc1[nH]nc2nc(-c3ccccc3)n3c4ccccc4nc3c12 | 97.5%
31 | COc1ccc2c(c1)c(-c1nc(-c3ccc4ccccc4c3)cs1)cn2C | 85.7%
32 | O=C1c2cccnc2C(=O)c2c1c(C(=O)OCCCN1CCOCC1)c1ccccn21 | -3.63% (active)
33 | O=C(Nc1ccc(Cl)c(Cl)c1)Nc1c(Oc2ccc(Cl)c(Cl)c2)ccc(Cl)c1S(=O)(=O)O | 4.23% (active)
34 | COc1ccc(-c2n[nH]nc2-c2cc(OC)c3c(c2)OCO3)cc1 | -38.2% (active)
35 | O=C1NC(=O)C(Cc2ccc(OCc3ccc(-c4ccc(Cl)cc4Cl)cc3)cc2)S1 (stereo not given) | 56.9%
36 | O[C@@H]1CO[C@H]2[C@@H]1OC[C@@H]2O | 98%
37 | COC(=O)c1nc(-c2ccccc2)oc1S(=O)(=O)N1CCCC(C)C1 (stereo not given) | 15%
38 | CCCCNCC(O)c1cc(-c2ccc(C(F)(F)F)cc2)nc(-c2ccc(C(F)(F)F)cc2)c1 (stereo not given) | -49.2% (active)
39 | O=C(CSc1nc2ccc([N+](=O)[O-])cc2[nH]1)Nc1ccc(Br)cc1 | 39.4%
40 | O=C(O)CCCCCNC(=O)OCc1ccccc1 | 103%
